Reference: PubChem BioAssay AID1466 (National Center for Advancing Translational Sciences (NCATS), 2008)
In all, about 200,000 compounds went through this assay and about 10 (0.005%) were called active. Not shown: some 8% with an inconclusive outcome. The call rests on the fitted dose curve; in most records, active means well fitted inhibition curve with a large enough effect; inconclusive means small, poorly fitted or top-dose-only effect, or effect the other way, or another doubt; inactive means no such curve, though single readings can be large or run the other way. These entries were drawn from the full list.

Each compound was assayed against Lysosomal alpha-glucosidase (Homo sapiens) (UniProt P10253) (assay: qHTS Assay for Inhibitors of Human alpha-Glucosidase as a Potential Chaperone Treatment of Pompe Disease). Conditions: purified human GAA, 4-MU-alpha-glucoside fluorescence; series mostly up to 76.9 µM; activity change, negative = inhibition: at the top concentration.
Outline: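 Fluorogenic assay: 4 nM human alpha-glucosidase with 400 uM 4-methylumbelliferyl-alpha-D-pyranoside in 50 mM citrate/phosphate, 0.005% Tween-20, pH 5.0, 20 min at room temperature. Compounds tested up to 77 uM; AC50 from Hill fits.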
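Further: plate controls were uninhibited enzyme wells for no effect and no-enzyme background for full effect.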

Activity change, negative = inhibition, inactive:
O=C(/C=C/c1ccccc1[N+](=O)[O-])OC1CCCCC1=O (stereo unspecified) 0.967%, CCOc1ccc(C(CC(=O)O)n2cnnn2)cc1OC (stereo unspecified) 4.13%, Cc1cc(=O)[nH]c(S)c1C#N 1.79% [at 15.4 µM], Cc1c(Cl)cccc1NC(=S)N(Cc1ccccc1)Cc1cccnc1 1.69%, C=C(C)CNC(=S)Nc1ccc(S(=O)(=O)Nc2cnc3ccccc3n2)cc1 -14.1%, N/C(=N\OC(=O)Cc1ccc([N+](=O)[O-])cc1)c1ccccn1 -2.82%, COc1cccc(OC)c1CN(C)C(=O)c1cnccc1C(F)(F)F -1.85% [at 15.4 µM], CCS(=O)(=O)C1=NSC2=NC(=O)/C(=C\c3cc(C)n(-c4cccc(OC)c4)c3C)C(=N)N21 -5.46%, CC1CC(=O)Nc2ccccc2N1S(=O)(=O)c1cccs1 (stereo unspecified) -6.42%, Cc1nc(N2CCCCC2)sc1C=O -3.97%, Cc1cc(C)nc(NC(=O)/C=C/c2ccc(Cl)cc2)n1 -23.8%, COc1ccc(N2C(=O)C3C(C2=O)C(C(=O)c2ccccc2)N2CCCC32)cc1 (stereo unspecified) -6.45% [at 15.4 µM], Cc1ccc(OC(=O)c2c(C)nn(-c3ccccc3)c2C)cc1 3.81%, NS(=O)(=O)c1ccc(NC(=O)COC(=O)CCc2c[nH]c3ccccc23)cc1 3.96%, COc1ccc(CN(Cc2ccc(OC)cc2)C(=O)c2cccs2)cc1 0.0908%, CCC(=O)N(Cc1cc2ccccc2[nH]c1=O)c1ccc(OC)cc1 -0.638%, O=C(Nc1cccnc1)c1cccc(S(=O)(=O)N2CCCC2)c1 5.11%, CCOC(=O)NNc1cc(C(F)(F)F)ccn1 -7.1% [at 15.4 µM], CN(C)c1ccc(/C=C/C(=O)c2ccc(O)cc2)cc1[N+](=O)[O-] -8.53%, COC(=O)c1noc(C)c1-c1ccnn1C(=O)c1ccc(Cl)cc1 -10.5%, CN(CCC1CCOCC1)Cc1cn[nH]c1-c1ccc(-c2ccccc2)cc1 -10.9%, CCOC(=O)C1CCN(c2ncnc3c2c(-c2ccccc2)cn3-c2ccc(C)cc2)CC1 1.29%, CCOC(=O)c1sc(NC(=O)CSc2nc(O)c(Cc3ccccc3)c(=O)[nH]2)nc1C -4.75%, Cc1cc(=O)oc2c(C(=O)c3ccccc3)c(OCC(N)=O)ccc12 7.98%, Cc1cc(C)cc(OCC(=O)O/N=C(\N)Cc2ccc([N+](=O)[O-])cc2)c1 -14.2%, COC(=O)c1cc(NC(=O)c2ccco2)ccc1N1CCOCC1 5.5%, CCc1ccc(NC(=O)N2CCN(c3ccccc3)CC2)cc1 0.27%, C=CCN(c1ccccc1C(=O)NCC(=O)OCC)S(=O)(=O)c1ccc(C)cc1 -5.41%, CNC(=O)COC(=O)c1cc(-c2ccc(OC)cc2)nc2ccccc12 1.14%, COCCCNC(=S)NCCNc1nc2cc(C)c(C)cc2cc1C#N 11.7%, C/[N+]([O-])=C\c1ccc([N+](=O)[O-])o1 -1.29%, COc1ccc(O)c(C(=O)c2cnc3c(c2)c(-c2ccc(F)cc2)c(C#N)c(=O)n3C)c1 2.1%, CN(C)S(=O)(=O)c1ccc(NC(=O)COC(=O)Cn2[nH]c(=O)c3ccccc3c2=O)cc1 -14.6%, Cc1ccc(CN(Cc2cccnc2)C(=S)Nc2cc(Cl)ccc2C)cc1 -3.74%, Cc1ccccc1NCC(=O)N/N=C\c1ccc([N+](=O)[O-])s1 -9.83%, COc1cccc(NC(=O)C(Sc2nnnn2C)c2ccccc2)c1 (stereo unspecified) -3.14%, Cc1cc(C(=O)N/N=C\C(Br)=C\c2ccccc2)c(C)o1 -12.8%, COc1ccc(NC(=O)CSc2ncnc3[nH]ncc23)cc1 5.07% [at 15.4 µM], COc1cc(C(F)(F)F)c(C(=O)N(C)c2ccc(Cl)cc2)cn1 -7.91%, O=C(CP(=O)(c1ccccc1)c1ccccc1)N1CCOCC1 8.31%, S=C(Nc1ccc(Br)cc1Cl)NC1CCN(Cc2ccccc2)CC1 1.66%, CC(NC(=S)Nc1ccc(OC(F)F)cc1)c1ccc(F)cc1 (stereo unspecified) -1.9%, CS(=O)(=O)c1ccc2nc(NC(=O)c3ccc(N4CCCC4=O)cc3)sc2c1 -7.6%, CCOCCCNC(=O)C(NC(=O)c1ccccc1O)c1ccccc1 (stereo unspecified) -4.04%, O=C(C1CCN(S(=O)(=O)c2ccc(Br)s2)CC1)N1CCN(C2CCCCC2)CC1 -23.2%, Cc1cc(-c2nc(C)c(-c3nnc(SCC(=O)Nc4ccccc4)n3C)s2)no1 3.88% [at 15.4 µM], CNc1ccc([N+](=O)[O-])cc1C(=O)O -15.9%, CSCC[C@H](NC(=O)NC1CCCC1)C(=O)O -5.49% [at 15.4 µM], Cc1ccc(-c2cc(C(=O)NN)n[nH]2)o1 -2.87%, Cc1cccc(C)c1NC(=O)C1CCCN1C(=O)OC(C)(C)C (stereo unspecified) 1.51%, Cc1ccc(/C=N/NC(=O)CSc2ccccn2)o1 0.179% [at 15.4 µM], CCCCCCCCCCCCC(NC(C)=O)(C(=O)OCC)C(=O)OCC -6.38%, O=C(NCC1CCCO1)c1cc(-c2ccccc2)nc2ccccc12 (stereo unspecified) -10.8% [at 15.4 µM], FC(F)(F)c1cccc(-c2nc(COc3ccc(Cl)cc3Cl)no2)c1 -4.53%, COc1ccc(N2CCN(C(=O)CNS(=O)(=O)c3ccc(C)c(C)c3)CC2)cc1 -1.52%, C/C(=N\Nc1ncc(Cl)cc1Cl)c1cccs1 4.46%, Cc1onc(C(=O)NN)c1C(=O)N1CCN(C(c2ccccc2)c2ccccc2)CC1 -11.1%, CCOc1ccc2sc(NS(=O)(=O)c3ccc(N)cc3)nc2c1 -7.28%, CCn1c(SCc2ccccc2)nc2c(c1=O)SCC2 0.321%, Nc1ccccc1Sc1cc(Cl)nnc1Cl 3.88%, Cc1cccc(CSc2nc3c(c(=O)n2C)SCC3)c1 -3.07%
